Laboratory results: PubChem BioAssay (NCI)
About 79,000 compounds went through this panel and 15% of them were active in at least one assay; those are over-represented in the sample as a whole. The source made the active and inactive calls. Cut-off read from the data, not from the text of the source: active = growth inhibition above about 70%; inactive = the rest.

Experiment: NCI Yeast Anticancer Drug Screen. Data for the bub3 strain (AID 167)
Conditions: S. cerevisiae bub3 mutant strain, at 5.0 µM (retest, dose inferred, filed as 0.5), stronger effect = higher value
Outline: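 Steps: expose the mutant yeast strain to compound; grow alongside vehicle-treated cultures; measure growth; express inhibition against the vehicle cultures.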
With CC(CN(C)C)C(=O)/C=C/c1c(Cl)cccc1Cl (stereo not given) the growth inhibition was -1% (inactive).
In the case of COc1ccc(C(=O)c2cc(Br)ccc2O)cc1, the growth inhibition is reported as 3% (inactive).
For COc1cccc(OC)c1C(=O)/C=C/c1ccccc1, the growth inhibition was -5% (inactive).
In the case of S=C(Nc1ccc(Cl)c(Cl)c1)SC1CCCCC1, the growth inhibition is reported as 17% (inactive).
For Cc1sc(N=Nc2c(O)[nH]c3ccccc23)nc1-c1ccccc1, the growth inhibition was 24% (inactive).
With O=C(NC(c1ccccc1)N1CCOCC1)c1ccccc1 (stereo not given) the growth inhibition was -3% (inactive).
With Cc1nc2ccc3c(ccc4nc(C)c(N=Nc5ccc(C(=N)N)cc5)c(O)c43)c2c(O)c1N=Nc1ccc(C(=N)N)cc1 the growth inhibition was -6% (inactive).
With CN(C)CCNC(=O)C(c1ccccc1)c1ccccc1 the growth inhibition was -1% (inactive).
In the case of CCOc1ccc(C(=O)CCN2CCOCC2)cc1, the growth inhibition is reported as 14% (inactive).
With O=S(Nc1ccccc1Br)c1ccccc1 (stereo not given) the growth inhibition was -4% (inactive).
In the case of CSC(=S)N/N=C(\C)c1ccc[nH]1, the growth inhibition is reported as 0% (inactive).
With Cc1ccc(Cl)cc1NN the growth inhibition was -2% (inactive).
With C[C@]12CC[C@H](O)C[C@@H]1CC[C@@H]1[C@@H]2CC[C@]2(C)[C@@H](c3cc(C(F)(F)F)n[nH]3)CC[C@@H]12 the growth inhibition was -3% (inactive).
With CCCOC(=O)C(S)C(S)C(=O)OCCC (stereo not given) the growth inhibition was 5% (inactive).
For CCC(C)(C)c1cc(Br)c(NS(=O)(=O)c2ccc(NC(C)=O)cc2)c(Br)c1, the growth inhibition was -3% (inactive).
For Cn1c2c(c3nc(N)nc(N)c3c1=O)CCc1ccccc1-2, the growth inhibition was -1% (inactive).
For Cc1ccc(C(O)CCN2CCOCC2)c(C)c1 (stereo not given), the growth inhibition was 43% (inactive).
With COC(=O)CCCC(=O)NC1=C(Nc2ccccc2)C(=O)c2ccccc2C1=O the growth inhibition was 33% (inactive).
In the case of Oc1cc(Br)cc2cccnc12, the growth inhibition is reported as 99% (active).
For COC(=O)Cc1cn[nH]c1C(=O)OC, the growth inhibition was -68% (inactive).
For O=C1CCCCCCC2=C1C(Sc1ccccc1)CC2 (stereo not given), the growth inhibition was 3% (inactive).
In the case of CC/C(=C1\C=CC(=O)S1)C(CC)c1ccc(OC(C)=O)cc1 (stereo not given), the growth inhibition is reported as -25% (inactive).
In the case of COc1ccc(C2=C(Cl)C(=O)N(c3ccc(C)cc3)C(=O)C2(Cl)Cl)cc1, the growth inhibition is reported as -7% (inactive).
With CN(C)C1C[C@@H](O[Si](C)(C)C(C)(C)C)C=C1S(=O)(=O)c1ccccc1 (stereo not given in full) the growth inhibition was -14% (inactive).
With NC(=O)C(=O)N/N=C/c1ccc([N+](=O)[O-])o1 the growth inhibition was 37% (inactive).
In the case of O=C(O)C1CCC(CC2CC3CCC2C3)CC1 (stereo not given), the growth inhibition is reported as -73% (inactive).
For CCCCCCCCCCCCOCC[N+](CCO)(CCO)Cc1ccccc1, the growth inhibition was 97% (active).
For Cc1cc(C)cc([C@H](C)N=Cc2cc(Br)ccc2O)c1, the growth inhibition was -10% (inactive).
For C=CC1(c2ccc(OC)cc2)OCCCO1, the growth inhibition was -27% (inactive).
With CC(C)CCOC(=O)c1ccc(O)cc1.[Zn+2] the growth inhibition was 53% (inactive).
In the case of C/C=C/C=C\C1OC(O)([C@H](CC)C(=O)NC/C=C/C=C(\C)[C@H](OC)C(C)C2OC(\C=C/C=C/C=C(\C)C(=O)c3c(O)ccn(C)c3=O)[C@H](O)[C@@H]2O)C(O)C(O)C1(C)C (stereo not given in full), the growth inhibition is reported as -42% (inactive).
In the case of O=c1cccccc1[O-].O=c1cccccc1[O-].O=c1cccccc1[O-].[Dy+3], the growth inhibition is reported as 7% (inactive).
For CCCC(=O)Oc1ccc(-c2ccc(Br)cc2)cc1, the growth inhibition was 39% (inactive).
In the case of Oc1c(Cl)c(Cl)c(O)c2c1CCCC2, the growth inhibition is reported as 65% (inactive).
In the case of Clc1nc(Cl)nc(N2CCCc3ccccc32)n1, the growth inhibition is reported as -10% (inactive).
With CC[C@H]1CN2CCc3cc(OC)c(OC)cc3[C@@H]2C[C@@H]1C[C@H]1NCCc2cc(OC)c(OC)cc21 the growth inhibition was 3% (inactive).
For S=C(NCCc1ccccc1)N/N=C/c1ccc(Cl)cc1, the growth inhibition was 52% (inactive).
In the case of O=C(O)Cc1ccc2c(c1O)C(=O)c1ccccc1C2=O, the growth inhibition is reported as 0% (inactive).
In the case of CC1CCN(C(=S)NNC(C)c2cc3ccccc3cn2)CC1 (stereo not given), the growth inhibition is reported as 71% (active).
For Cc1c[nH]c(C(=O)O)c1-c1ccc2c(-c3ccccc3)nc3ccccc3n12, the growth inhibition was 13% (inactive).
